# Results from the supplement of paper PMC4022240.
# ± gives the standard deviation.
# T1: HaloTag-ATRX ADD domain (163-292)
# T1 chain: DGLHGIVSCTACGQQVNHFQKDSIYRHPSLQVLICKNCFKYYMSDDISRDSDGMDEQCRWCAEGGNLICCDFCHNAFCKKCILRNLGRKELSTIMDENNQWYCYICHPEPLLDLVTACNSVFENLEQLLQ
# Key:
# Experiment in all cases: peptide microarray binding signal (635 nm), min-max normalized on array (fraction of array maximum); higher = stronger binding
# Conditions in all cases: peptide region: Unmod H1 variant
# [1] = molecular target: T1, HaloTag-ATRX ADD domain (163-292)
# Procedure, shortened: (§1)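 Arrays carried histone 13-mer peptide–cellulose conjugates printed in triplicate on nitrocellulose alongside a Cy3 tracer. After overnight blocking at 4°C, they were incubated for 1 h at 4°C with biotin-labelled HaloTag reader fusions (10 nM to 1 μM) plus streptavidin-Alexa Fluor 647, or with rabbit histone antibodies (1:10,000 to 1:2,000) plus anti-rabbit Alexa 647. Scanning on an Axon GenePix 4000B used 635 nm for signal and 532 nm for misprints. The binding signal reported is each triplicate's mean spot intensity after per-library min-max scaling.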
# [2] = molecular target: HaloTag-ING2 PHD (mouse Ing2 200-280)
# Procedure, shortened: as §1
# [3] = molecular target: anti-H3K4me3 antibody ab8580
# Procedure, shortened: as §1
# [4] = molecular target: anti-H3K9me3 antibody ab8898
# Procedure, shortened: as §1
# [5] = binder concentration: 1:2,000 dilution
# [6] = binder concentration: 1:10,000 dilution
Binder,peptide microarray binding signal ([1]; binder concentration: 50 nM),peptide microarray binding signal ([1]; binder concentration: 500 nM),peptide microarray binding signal ([2]; binder concentration: 10 nM),peptide microarray binding signal ([2]; binder concentration: 100 nM),"peptide microarray binding signal [3, 5]","peptide microarray binding signal [3, 6]","peptide microarray binding signal [4, 5]","peptide microarray binding signal [4, 6]"
SKGTLVQTKGTGA [Unmod H1 variant S K G T L V Q T K G T G A],0.0193 ± 0.0038,0.0147 ± 0.00052,0.003939 ± 2.1e-05,0.0162 ± 0.0012,0.000812 ± 6.2e-05,0.0012 ± 2.4e-05,0.000211 ± 2.2e-06,0.00075 ± 7.9e-06
LKKALAAAGYDVE [Unmod H1 variant L K K A L A A A G Y D V E],0.0162 ± 0.00021,0.0149 ± 0.00063,0.00322 ± 3.5e-05,0.004606 ± 3.8e-05,0.000982 ± 5.9e-05,0.001655 ± 1.6e-05,0.000861 ± 5.4e-05,0.001211 ± 1.2e-05
PAGPSVSELIVQA [Unmod H1 variant P A G P S V S E L I V Q A],0.0127 ± 0.00021,0.00367 ± 0.00014,0.00203 ± 3.6e-05,0.00177 ± 3.1e-05,0.00111 ± 0.00011,0.00097 ± 2.6e-05,0.000438 ± 1.7e-05,0.00075 ± 7.9e-06
ERGGVSLAALKKA [Unmod H1 variant E R G G V S L A A L K K A],0.0175 ± 0.00043,0.0165 ± 0.00037,0.0122 ± 0.00043,0.0252 ± 0.0017,0.00283 ± 4.9e-05,0.00496 ± 0.00014,0.00225 ± 8.6e-05,0.00283 ± 4.9e-05
AGKKAKKPAKAAA [Unmod H1 variant A G K K A K K P A K A A A],0.0147 ± 0.00057,0.0114 ± 0.0028,0.00507 ± 0.00099,0.00539 ± 0.00095,0.000585 ± 4.5e-05,0.000856 ± 8.9e-06,0.000181,0.000692 ± 7.3e-06
SETVPPAPAASAA [Unmod H1 variant S E T V P P A P A A S A A],0.0132 ± 0.00014,0.00691 ± 0.00014,0.00448 ± 6.1e-05,0.00446 ± 0.00013,0.00151 ± 2.3e-05,0.00223 ± 4e-05,0.000891 ± 7.7e-05,0.00115 ± 2e-05
IVQAASSSKERGG [Unmod H1 variant I V Q A A S S S K E R G G],0.0196 ± 0.0029,0.0152 ± 0.00061,0.0112 ± 0.00078,0.0197 ± 0.0013,0.00279 ± 6.5e-05,0.00708 ± 0.00071,0.00216 ± 0.00024,0.00306 ± 0.00012
YDVEKNNSRIKLG [Unmod H1 variant Y D V E K N N S R I K L G],0.0163 ± 0.00037,0.0175 ± 0.00085,0.00841 ± 0.00067,0.0132 ± 0.00014,0.000944 ± 1.6e-05,0.00114 ± 3e-05,0.000453 ± 1.5e-05,0.00075 ± 1.6e-05
IKLGIKSLVSKGT [Unmod H1 variant I K L G I K S L V S K G T],0.0221 ± 0.0027,0.0236 ± 0.00098,0.00656 ± 0.00055,0.0191 ± 0.0018,0.00147 ± 3.9e-05,0.00262,0.00109 ± 2.9e-05,0.001441 ± 1.4e-05
ASAAPEKPLAGKK [Unmod H1 variant A S A A P E K P L A G K K],0.0171 ± 0.0014,0.0163 ± 0.00078,0.00603 ± 0.00016,0.0206 ± 0.0028,0.00151 ± 4.1e-05,0.00262 ± 0.00011,0.000891 ± 5.9e-05,0.00115 ± 2e-05
